Calls of active or inactive are those of the source. How the calls were made is not given here.
tested on: HIV-1 nucleocapsid protein NCp7 (binding to TG oligonucleotide); assay: HIV Nucleocapsid (AID 346); details: HIV-1 NC / fluorescein-TGTGTGTG probe, fluorescence polarization;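 further: potency is for inhibitors that block NC binding and lower polarization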
Outline: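 HIV-1 NC (100 nM) binding to fluorescein-labelled ssDNA TG4xF (10 nM) in Hepes pH 7.5, 250mM NaCl, 1uM ZnCl2, TCEP and 2-mercaptoethanol; compounds pin-transferred, 1 hr room temperature, fluorescence polarization read on CCD imager.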
Potency means the concentration at half of the fitted maximal effect.

Row | Structure (SMILES) | Potency
1 | Cc1nc2cnc(Nc3ccccc3)nc2n(CCC#N)c1=O | > 20 µM (inactive)
2 | COc1ccc(-c2nc3cnc(OC)nc3n(CCc3ccccc3)c2=O)cc1 | > 20 µM (inactive)
3 | Cc1ccccc1-c1nc(NCc2cccs2)c2ccccc2n1 | > 20 µM (inactive)
4 | c1ccc(Nc2ncnc3ccc(-c4ccoc4)cc23)cc1 | > 20 µM (inactive)
5 | CN1CCCC2(CCN(S(=O)(=O)c3ccccc3)CC2)C1 | > 20 µM (inactive)
6 | COc1ccccc1CCn1c(=O)cnc2cncnc21 | > 20 µM (inactive)
7 | CN1CCN(c2ncc3nc(-c4cc(F)cc(F)c4)c(=O)n(CCc4ccccc4)c3n2)CC1 | > 20 µM (inactive)
8 | CS(=O)(=O)Nc1cccc(-c2cncnc2NCc2cccs2)c1 | > 20 µM (inactive)
9 | c1ccc(CNc2ncnc3ccc(-c4ccc5c(c4)OCO5)cc23)cc1 | > 20 µM (inactive)
10 | COCCNc1nc(-c2ccccc2C(F)(F)F)nc2ccccc12 | > 20 µM (inactive)
11 | CCNc1ncc2nc(-c3cccs3)c(=O)n(Cc3ccc(F)cc3)c2n1 | > 20 µM (inactive)
12 | O=c1c(CCc2ccccc2)nc2cnc(N3CCNCC3)nc2n1-c1ccccc1 | > 20 µM (inactive)
13 | FC(F)(F)c1ccccc1-c1nc(NCCN2CCOCC2)c2ccccc2n1 | > 20 µM (inactive)
14 | COCCn1c(=O)c(-c2ccc(F)cc2)nc2cnc(OCc3ccccc3)nc21 | > 20 µM (inactive)
15 | COc1ccc(C(=O)N2CCC[C@@]3(CCN(Cc4ccncc4)C3)C2)cc1 | > 20 µM (inactive)
16 | COc1ccc(-c2nc3cnc(N4CCNCC4)nc3n(Cc3cccc(OC)c3)c2=O)cc1 | > 20 µM (inactive)

Source: PubChem BioAssay (NCATS)
